This is an account of results in ChEMBL document CHEMBL1157539, “Thousands of chemical starting points for antimalarial lead identification” (Nature, 2010).

Molecules are shown by their SMILES.

This assay concerns Plasmodium falciparum. Put plainly: GSK_TCMDC: Inhibition of Plasmodium falciparum 3D7 in whole red blood cells, using parasite LDH activity as an index of growth. Test compounds present at 2uM. Format: functional.
The Inhibition is the relative decrease from the control value, in per cent. The low end stands for a weak effect, the high end for a strong effect. `CCc1cc(NCc2ccncc2)nc(Nc2ccc(F)cc2)n1`: the Inhibition was 92%.
In the case of `N=C(NCCCCCCCCNC(=N)Nc1ccc(Cl)cc1)Nc1ccc(Cl)cc1`, the Inhibition came out at 93%.
`CCN(CC)c1ccc(C(c2ccc(N(CC)CC)cc2)c2ccc([N+](=O)[O-])cc2)cc1` returned an Inhibition of 82%.
Take `Cc1ccnc(NC(=O)c2cc(-c3cccc([N+](=O)[O-])c3)nc3onc(C)c23)c1`: the Inhibition was 91%.
`O=C(NCCc1ccc(O)cc1)n1c2ccccc2c2ccccc21` returned an Inhibition of 83%.
`COc1cccc(C23NC(=Nc4nc5ccccc5[nH]4)NC2(c2cccc(OC)c2)NC(=Nc2nc4ccccc4[nH]2)N3)c1` (stereo not given): the Inhibition is given as 100%.
As to `COc1ccc2nc3cc(Cl)ccc3c(NCCCO)c2c1`, the Inhibition amounted to 100%.
As for `COc1cc2nc(NCCc3ccccc3)nc(NCCc3ccccc3)c2cc1OC`, the Inhibition is listed as 100%.
`CCCc1c(Cl)cc(CNCCCNc2nc3ccncc3[nH]2)cc1Cl` yielded an Inhibition of 98%.
For `CC[C@H](NC(=O)c1c(CCCN2CCN(c3ccccc3)CC2)c(-c2ccccc2)nc2cc(O)ccc12)c1ccccc1`, the Inhibition is listed as 96%.
In turn, `CN1CCN(CCc2ccc3nc(-c4csc(Cc5cc(Cl)ccc5OCc5ccccc5)n4)[nH]c3c2)CC1` registered an Inhibition of 100%.
Turning to `Cc1ccc2[nH]c(C)cc(=NN=Cc3ccccc3F)c2c1`, the Inhibition was determined as 97%.
Consider `COc1cc(Cc2cnc(N)nc2N)cc(OCCCCC2SC(=O)NC2=O)c1OC` (stereo not given), for which the Inhibition was 94%.
With `O=C(Nc1cccc(OC2CCN(Cc3ccsc3)CC2)c1)c1ccc(C(F)(F)F)cc1.O=C(O)C(F)(F)F`, the Inhibition amounted to 98%.
Turning to `COc1cccc(NC(=O)Nc2ccc(Nc3nc(C)cc(N(C)C)n3)cc2)c1`, the Inhibition worked out at 100%.
